Drawing on PubChem BioAssay (EPA / NIEHS), this text covers outcome and AC50 for three compounds.

Test [1] deals with human RAR-related Orphan Receptor beta (RORb), RORB (gene 6096) (UniProt Q92753). Nature of the test: ATG_RORb_TRANS: Attagene TRANS-FACTORIAL HepG2 Assay for human RAR-related Orphan Receptor beta (RORb) (AID 2283010; active = hit-call score of the fitted dose curve at least 0.9, where 1 is the maximum). The method, boiled down:
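HepG2 cells were transiently transfected with multiplexed GAL4-UAS reporter units expressing chimeric nuclear receptor–GAL4 proteins, then dosed for 24 h. Reporter mRNA was quantified by RT-PCR with fluorescent labelling and capillary electrophoresis; gain of signal was fitted relative to DMSO.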

The target in test [2] is human RAR-related Orphan Receptor gamma (RORg), RORC (gene 6097) (UniProt P51449). Nature of the test: ATG_RORg_TRANS: Attagene TRANS-FACTORIAL HepG2 Assay for human RAR-related Orphan Receptor gamma (RORg) (AID 2283011; active = hit-call score of the fitted dose curve at least 0.9, where 1 is the maximum). The method, boiled down: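 Readout: reporter transcript induction (RT-PCR, fluorescent primer extension, capillary electrophoresis) after 24 h compound exposure of transiently transfected HepG2 cells carrying a RORg-Gal4 chimera and GAL4-UAS reporters; DMSO served as baseline, with increasing signal fitted.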
Chain of human RAR-related Orphan Receptor gamma (RORg), RORC (gene 6097) (P51449 whole entry, looked up, the tested form may be a part): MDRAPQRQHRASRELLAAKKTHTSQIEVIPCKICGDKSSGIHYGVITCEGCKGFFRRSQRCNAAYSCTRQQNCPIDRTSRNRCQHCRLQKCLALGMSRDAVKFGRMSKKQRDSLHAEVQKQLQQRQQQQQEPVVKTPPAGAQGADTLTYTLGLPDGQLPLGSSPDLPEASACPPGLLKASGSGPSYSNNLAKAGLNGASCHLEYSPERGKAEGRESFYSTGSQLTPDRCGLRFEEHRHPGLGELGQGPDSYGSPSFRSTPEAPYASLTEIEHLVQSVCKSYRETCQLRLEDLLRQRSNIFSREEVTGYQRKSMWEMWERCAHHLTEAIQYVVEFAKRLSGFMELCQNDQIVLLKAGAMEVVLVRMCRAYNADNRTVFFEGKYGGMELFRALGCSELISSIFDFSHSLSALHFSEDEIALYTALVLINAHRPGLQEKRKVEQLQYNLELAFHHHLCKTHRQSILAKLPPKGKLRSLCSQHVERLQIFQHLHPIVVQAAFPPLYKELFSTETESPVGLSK

In test [3] the target is Retinoic acid receptor RXR-alpha (Homo sapiens) (UniProt P19793). The test is described as follows: ATG_RXRa_TRANS: Attagene TRANS-FACTORIAL HepG2 Assay for human Retinoid X Receptor alpha (RXRa) (AID 2283012; active = hit-call score of the fitted dose curve at least 0.9, where 1 is the maximum). The method, boiled down:
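HepG2 cells transiently transfected with multiplexed GAL4-UAS reporter units and chimeric NR-GAL4 fusions, dosed 24 h. Reporter mRNA measured by RT-PCR, FAM labelling, HpaI digestion and capillary electrophoresis; gain-of-signal fitted relative to DMSO baseline.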

For test [4], the target named is human Retinoid X Receptor beta (RXRb), RXRB (gene 6257) (UniProt P28702). Nature of the test: ATG_RXRb_TRANS: Attagene TRANS-FACTORIAL HepG2 Assay for human Retinoid X Receptor beta (RXRb) (AID 2283013; active = hit-call score of the fitted dose curve at least 0.9, where 1 is the maximum). The method, boiled down:
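HepG2 cells transiently transfected with multiplexed reporter units driven by GAL4-UAS and exogenous chimeric NR-Gal4 proteins; treated 24 h. Reporter mRNA measured by RT-PCR, 6-FAM labelling and capillary electrophoresis; gain-of-signal fitted versus DMSO baseline.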

Test [5] has as its target human Thyroid Receptor alpha (THRa1), THRA (gene 7067) (UniProt P10827). The test is described as follows: ATG_THRa1_TRANS: Attagene TRANS-FACTORIAL HepG2 Assay for human Thyroid Receptor alpha (THRa1) (AID 2283014; active = hit-call score of the fitted dose curve at least 0.9, where 1 is the maximum). The procedure, abridged: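 HepG2 cells transiently transfected with multiplexed GAL4-UAS reporter units for exogenous chimeric THRa1-Gal4; reporter mRNA measured 24 h after dosing by RT-PCR, 6-FAM labelling, HpaI digestion and capillary electrophoresis. Gain-of-signal fitted versus DMSO baseline.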

Read-out in test [6]: E-selectin (Homo sapiens) (UniProt P16581)
The test is described as follows: BSK_3C_Eselectin: BioMAP Diversity Plus: 3C Assay for Eselectin Biomarker Activity (AID 2283015).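 As to outcome: cell surface E-selectin protein quantified by ELISA 24 h after dosing.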 The note with it: primary human endothelial cells (HUVEC); actives raise or lower the signal. The method, boiled down: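 Primary human umbilical vein endothelial cells (3C system) were dosed with chemical and cell-surface E-selectin measured by ELISA 24 h later. Bidirectional curve fitting used DMSO as negative control and baseline.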

Read-out in test [7]: Interleukin-1 alpha (IL1a), IL1A (gene 3552)
The test is described as follows: BSK_BE3C_IL1a: BioMAP Diversity Plus: BE3C Assay for Interleukin-1 alpha (IL1a) Biomarker Activity (AID 2283016). The note with it: primary human bronchial epithelial cells; actives raise or lower the signal. The method, boiled down:
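Human primary bronchial epithelial cells (BE3C system) were dosed with compound and IL-1a measured by ELISA 24 h later. Activity was fitted bidirectionally against DMSO baseline; cytotoxicity was tracked in parallel cultures by SRB total-protein staining.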

Read-out in test [8]: Monocyte Chemoattractant Protein-1 (MCP1), CCL2 (gene 6347)
Nature of the test: BSK_3C_MCP1: BioMAP Diversity Plus: 3C Assay for Monocyte Chemoattractant Protein-1 (MCP1) Biomarker Activity (AID 2283017). The note with it: primary human endothelial cells (HUVEC); actives raise or lower the signal. The procedure, abridged:
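Primary human umbilical vein endothelial cells (3C system) were exposed to test chemical for 24 h, after which MCP-1 was quantified by ELISA. Activity was fitted bidirectionally against DMSO as negative control and baseline.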

Read-out in test [9]: Monocyte Chemoattractant Protein-1 (MCP1), CCL2 (gene 6347)
Nature of the test: BSK_4H_MCP1: BioMAP Diversity Plus: 4H Assay for Monocyte Chemoattractant Protein-1 (MCP1) Biomarker Activity (AID 2283018). The note with it: primary human endothelial cells (HUVEC); actives raise or lower the signal. The procedure, abridged: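 Human umbilical vein endothelial cells (4H system) dosed with chemical; MCP-1 measured by ELISA 24 h after dosing. Bidirectional curve fitting against DMSO negative control as baseline; parallel SRB total-protein staining tracks overt cytotoxicity.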

Read-out in test [10]: Human Leukocyte Antigen - DR isotype (HLADR), HLA-DRA (gene 3122)
Nature of the test: BSK_3C_HLADR: BioMAP Diversity Plus: 3C Assay for Human Leukocyte Antigen - DR isotype (HLADR) Biomarker Activity (AID 2283019). The conditions noted are these: primary human endothelial cells (HUVEC); actives raise or lower the signal. The procedure, abridged: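 Primary human umbilical vein endothelial cells (3C system) were dosed with compound and cell-surface HLA-DR was quantified by ELISA at 24 h. Activity was fitted bidirectionally against DMSO as negative control and baseline.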

Read-out in test [11]: Interleukin-8 (IL8), CXCL8 (gene 3576)
The test is described as follows: BSK_3C_IL8: BioMAP Diversity Plus: 3C Assay for Interleukin-8 (IL8) Biomarker Activity (AID 2283020). The conditions noted are these: primary human endothelial cells (HUVEC); actives raise or lower the signal. The method, boiled down: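 Primary human umbilical vein endothelial cells (3C system) were exposed to test chemical for 24 h, then IL-8 was quantified by ELISA. Responses were fitted bidirectionally against DMSO vehicle as baseline.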

Read-out in test [12]: Monokine induced gamma interferon (MIG), CXCL9 (gene 4283)
Nature of the test: BSK_3C_MIG: BioMAP Diversity Plus: 3C Assay for Monokine induced gamma interferon (MIG) Biomarker Activity (AID 2283021). The note with it: primary human endothelial cells (HUVEC); actives raise or lower the signal. The method, boiled down:
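Primary human umbilical vein endothelial cells in the 3C system were exposed to chemical for 24 h, after which MIG was quantified by ELISA. Activity was fitted bidirectionally against DMSO as negative control and baseline.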

The nature of test [13]: BSK_3C_SRB: Viability Assessment in the BioMAP Diversity Plus: 3C Assay (AID 2283023).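 Also: fitted both ways against DMSO so a hit may be signal rise or drop.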 The note with it: primary human endothelial cells (HUVEC). The method, boiled down:
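Primary human umbilical vein endothelial cells in the 3C system were read 24 h after compound dosing. Total protein was stained with 0.1% sulforhodamine B after 10% TCA fixation and read at 560 nm, with bidirectional fitting against DMSO as baseline.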

Read-out in test [14]: Matrix Metallopeptidase 1 (MMP1), MMP1 (gene 4312)
Nature of the test: BSK_BE3C_MMP1: BioMAP Diversity Plus: BE3C Assay for Matrix Metallopeptidase 1 (MMP1) Biomarker Activity (AID 2283024). The conditions noted are these: primary human bronchial epithelial cells; actives raise or lower the signal. The method, boiled down: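 Primary human bronchial epithelial cells were dosed with test chemicals, and MMP1 levels were measured by ELISA 24 h later. Data were fitted bidirectionally against DMSO as the negative control and activity baseline.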

Read-out in test [15]: Pselectin, SELP (gene 6403)
The test is described as follows: BSK_4H_Pselectin: BioMAP Diversity Plus: 4H Assay for Pselectin Biomarker Activity (AID 2283026). The note with it: primary human endothelial cells (HUVEC); actives raise or lower the signal. The procedure, abridged: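 Primary human umbilical vein endothelial cells were exposed to test chemical for 24 h, then cell-surface P-selectin was quantified by ELISA. Activity was fitted bidirectionally against DMSO as negative control and baseline.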

The nature of test [16]: BSK_4H_SRB: Viability Assessment in the BioMAP Diversity Plus: 4H Assay (AID 2283027).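 Also: cells exposed to compound for 24 h before staining.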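 As to AC50: curves fitted both ways versus DMSO so AC50 may be loss or gain.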 The conditions noted are these: primary human endothelial cells (HUVEC). The procedure, abridged: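 Human umbilical vein endothelial cells were dosed with chemical and, after 24 h, fixed with 10% TCA, stained with 0.1% sulforhodamine B, and read at 560 nm to give total protein as a cytotoxicity measure. Bidirectional fitting relative to DMSO control.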

The nature of test [17]: BSK_BE3C_SRB: Viability Assessment in the BioMAP Diversity Plus: BE3C Assay (AID 2283028).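 Also: fitted both ways so AC50 may mark signal gain or loss versus DMSO.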 The conditions noted are these: primary human bronchial epithelial cells. The procedure, abridged: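 Human primary bronchial epithelial cells were exposed to test chemicals for 24 h. Total protein in parallel cultures was then measured by staining with 0.1% sulforhodamine B after 10% TCA fixation, with absorbance read at 560 nm. Activity was fitted bidirectionally against DMSO.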

Read-out in test [18]: Thrombomodulin, THBD (gene 7056)
The test is described as follows: BSK_3C_Thrombomodulin: BioMAP Diversity Plus: 3C Assay for Thrombomodulin Biomarker Activity (AID 2283029). The note with it: primary human endothelial cells (HUVEC); actives raise or lower the signal. The procedure, abridged:
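Primary human umbilical vein endothelial cells (3C system) were exposed to chemical for 24 h, then thrombomodulin levels were measured by ELISA. Activity was fitted bidirectionally against the DMSO negative control as baseline.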

Read-out in test [19]: Urokinase-type plasminogen activator receptor (uPAR), PLAUR (gene 5329)
Nature of the test: BSK_4H_uPAR: BioMAP Diversity Plus: 4H Assay for Urokinase-type plasminogen activator receptor (uPAR) Biomarker Activity (AID 2283030). The conditions noted are these: primary human endothelial cells (HUVEC); actives raise or lower the signal. The method, boiled down:
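Primary human umbilical vein endothelial cells were exposed to chemical for 24 h before cell-surface uPAR was quantified by ELISA. Activity was fitted bidirectionally against the DMSO negative control baseline.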

Test [20] has as its target human Vitamin D Receptor (VDR), VDR (gene 7421) (UniProt P11473). Nature of the test: ATG_VDR_TRANS: Attagene TRANS-FACTORIAL HepG2 Assay for human Vitamin D Receptor (VDR) (AID 2283022; active = hit-call score of the fitted dose curve at least 0.9, where 1 is the maximum). The procedure, abridged:
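HepG2 cells were transiently transfected with multiple GAL4-UAS reporter units, so signal reflects exogenous chimeric receptor-Gal4 activity. After 24 h compound exposure, reporter mRNA was measured by RT-PCR, fluorescent labelling and capillary electrophoresis, fitted for gain of signal versus DMSO.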

Molecules are shown by their SMILES. Where “and” joins values, the source holds several entries; their conditions need not be identical. Equal values may be shown once. Results filed as inconclusive are left out. Where a structure was tested more than once in an assay, its records may differ in their call. Calls of active or inactive are those of the source. The calls were made as follows, unless noted: active = hit-call score of the fitted dose curve at least 0.9, where 1 is the maximum; inactive = score below 0.9.

Chain of human RAR-related Orphan Receptor beta (RORb), RORB (gene 6096) (Q92753 whole entry, looked up, the tested form may be a part): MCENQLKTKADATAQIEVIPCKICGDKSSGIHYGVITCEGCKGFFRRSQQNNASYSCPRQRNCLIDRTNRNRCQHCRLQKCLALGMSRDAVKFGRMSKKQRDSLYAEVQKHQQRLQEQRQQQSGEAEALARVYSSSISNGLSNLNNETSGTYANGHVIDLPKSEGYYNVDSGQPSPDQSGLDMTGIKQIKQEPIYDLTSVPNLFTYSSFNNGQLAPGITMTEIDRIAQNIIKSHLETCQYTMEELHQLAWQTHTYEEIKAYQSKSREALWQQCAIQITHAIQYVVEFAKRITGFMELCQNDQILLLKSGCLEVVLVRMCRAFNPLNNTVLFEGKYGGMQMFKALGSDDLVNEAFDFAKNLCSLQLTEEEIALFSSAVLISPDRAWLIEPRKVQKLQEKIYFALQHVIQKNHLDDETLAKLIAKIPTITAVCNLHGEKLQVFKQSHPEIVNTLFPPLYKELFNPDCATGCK
Chain of human Thyroid Receptor alpha (THRa1), THRA (gene 7067) (P10827 whole entry, looked up, the tested form may be a part): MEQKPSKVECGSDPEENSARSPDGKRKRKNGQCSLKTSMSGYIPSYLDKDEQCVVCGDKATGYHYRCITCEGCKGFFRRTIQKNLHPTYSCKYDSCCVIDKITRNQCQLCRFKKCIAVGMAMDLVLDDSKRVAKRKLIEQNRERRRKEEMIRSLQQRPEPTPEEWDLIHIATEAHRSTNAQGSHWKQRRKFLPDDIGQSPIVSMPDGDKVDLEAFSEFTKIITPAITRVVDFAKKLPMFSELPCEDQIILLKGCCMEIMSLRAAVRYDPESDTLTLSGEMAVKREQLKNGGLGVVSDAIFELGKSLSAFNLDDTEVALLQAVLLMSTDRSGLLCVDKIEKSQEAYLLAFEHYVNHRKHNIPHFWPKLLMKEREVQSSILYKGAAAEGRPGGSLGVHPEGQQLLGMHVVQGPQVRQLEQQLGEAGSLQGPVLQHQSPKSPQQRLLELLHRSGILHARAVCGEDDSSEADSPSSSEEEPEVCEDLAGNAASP
Chain of Retinoic acid receptor RXR-alpha (Homo sapiens) (P19793 whole entry, looked up, the tested form may be a part): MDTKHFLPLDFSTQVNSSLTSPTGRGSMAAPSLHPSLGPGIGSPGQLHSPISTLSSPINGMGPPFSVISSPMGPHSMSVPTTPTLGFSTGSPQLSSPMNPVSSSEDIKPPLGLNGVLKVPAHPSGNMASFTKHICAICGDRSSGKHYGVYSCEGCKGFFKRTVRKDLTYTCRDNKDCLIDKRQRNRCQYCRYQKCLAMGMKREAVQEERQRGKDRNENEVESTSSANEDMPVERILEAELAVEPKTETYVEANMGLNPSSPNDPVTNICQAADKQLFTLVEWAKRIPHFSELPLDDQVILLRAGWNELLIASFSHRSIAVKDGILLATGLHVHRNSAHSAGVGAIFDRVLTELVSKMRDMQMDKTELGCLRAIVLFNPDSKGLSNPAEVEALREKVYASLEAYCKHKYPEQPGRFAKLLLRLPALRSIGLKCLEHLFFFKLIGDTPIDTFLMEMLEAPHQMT
Chain of E-selectin (Homo sapiens) (P16581 whole entry, looked up): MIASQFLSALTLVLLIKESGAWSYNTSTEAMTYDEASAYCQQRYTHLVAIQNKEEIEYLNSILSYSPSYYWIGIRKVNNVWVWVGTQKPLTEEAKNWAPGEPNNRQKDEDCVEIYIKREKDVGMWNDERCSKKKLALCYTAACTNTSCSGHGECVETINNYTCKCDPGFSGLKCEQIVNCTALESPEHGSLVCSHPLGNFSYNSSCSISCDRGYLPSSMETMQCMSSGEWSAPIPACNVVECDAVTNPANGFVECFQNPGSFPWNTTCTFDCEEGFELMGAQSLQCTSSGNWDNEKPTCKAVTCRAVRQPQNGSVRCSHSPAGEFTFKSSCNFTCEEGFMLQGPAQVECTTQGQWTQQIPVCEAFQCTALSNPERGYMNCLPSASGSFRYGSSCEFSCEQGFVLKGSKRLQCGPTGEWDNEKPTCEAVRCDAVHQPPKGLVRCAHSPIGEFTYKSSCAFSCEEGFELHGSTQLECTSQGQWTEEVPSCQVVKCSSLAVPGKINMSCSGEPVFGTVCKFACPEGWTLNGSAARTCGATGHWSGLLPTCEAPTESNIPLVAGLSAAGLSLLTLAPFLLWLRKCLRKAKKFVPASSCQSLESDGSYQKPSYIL
Chain of human Retinoid X Receptor beta (RXRb), RXRB (gene 6257) (P28702 whole entry, looked up, the tested form may be a part): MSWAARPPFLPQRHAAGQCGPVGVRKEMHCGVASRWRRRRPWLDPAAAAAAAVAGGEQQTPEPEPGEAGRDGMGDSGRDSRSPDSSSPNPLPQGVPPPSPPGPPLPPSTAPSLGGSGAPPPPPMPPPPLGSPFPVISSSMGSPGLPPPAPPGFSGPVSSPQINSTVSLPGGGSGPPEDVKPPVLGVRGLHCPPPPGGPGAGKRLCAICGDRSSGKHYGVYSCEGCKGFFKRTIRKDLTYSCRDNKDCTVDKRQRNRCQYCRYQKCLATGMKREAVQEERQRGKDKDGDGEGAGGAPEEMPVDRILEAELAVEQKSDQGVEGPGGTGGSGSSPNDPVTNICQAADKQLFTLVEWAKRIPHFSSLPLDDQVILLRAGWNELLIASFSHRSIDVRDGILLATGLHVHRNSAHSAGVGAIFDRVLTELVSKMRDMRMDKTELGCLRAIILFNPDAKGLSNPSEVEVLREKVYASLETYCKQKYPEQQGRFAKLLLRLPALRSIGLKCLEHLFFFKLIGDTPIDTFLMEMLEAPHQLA
Chain of human Vitamin D Receptor (VDR), VDR (gene 7421) (P11473 whole entry, looked up, the tested form may be a part): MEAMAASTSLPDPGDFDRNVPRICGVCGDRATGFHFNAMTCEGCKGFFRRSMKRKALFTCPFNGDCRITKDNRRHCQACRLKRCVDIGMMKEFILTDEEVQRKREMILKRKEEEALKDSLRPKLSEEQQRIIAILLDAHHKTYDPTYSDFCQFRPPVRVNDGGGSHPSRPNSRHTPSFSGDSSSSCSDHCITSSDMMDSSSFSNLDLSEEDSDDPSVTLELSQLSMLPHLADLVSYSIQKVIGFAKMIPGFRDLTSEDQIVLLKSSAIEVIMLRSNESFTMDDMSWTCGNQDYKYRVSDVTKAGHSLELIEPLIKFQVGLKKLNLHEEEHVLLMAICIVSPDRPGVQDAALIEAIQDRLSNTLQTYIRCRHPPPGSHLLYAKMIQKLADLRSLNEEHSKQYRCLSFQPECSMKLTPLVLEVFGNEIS

By AC50 is commonly meant the concentration at which the activity in the assay is half-maximal. As to `Cc1cc(C)c(O)c(C(C)(C)C)c1`, the result in test [1], in test [2], in test [3], in test [5] and in [12] was inactive. Further, the AC50 is 28.9 µM (active) in test [4]; 28.9 µM (active) in test [6]; 32.6 µM (active) in [7]; 29 µM (active) in test [8]; 30.7 µM (active) in test [9]; 15.8 µM (active) in test [10]. The concentration at half-maximal activity (AC50) was 20 µM (active) in test [11]; 30.1 µM (active) in test [13]; 29 µM (active) in test [14]; 20 µM (active) in test [15]; 29.5 µM (active) in [16]; 32 µM (active) in test [17]. Moreover, the figures for the AC50 in [18] and in test [19] were 33.9 µM (active) and 37.7 µM (active), respectively.
With `O=C(Cl)C(F)(F)C(F)(F)C(F)(F)C(F)(F)C(F)(F)C(F)(F)C(F)(F)F`, the compound was called inactive in [1], in test [2], in test [3], in [5], in test [6] and in test [7]. The result in [8], in test [9], in test [10], in test [11], in [20] and in test [13] was inactive. Besides, the result in test [14], in [15], in test [16], in [18] and in [19] was inactive. Besides, the AC50 in [4] was 34.6 µM (active); in [14] it was 6 µM (active) and 24 µM (active).
As for `CNS(=O)(=O)C(F)(F)C(F)(F)C(F)(F)C(F)(F)C(F)(F)C(F)(F)C(F)(F)C(F)(F)F`, the compound was classed as inactive in test [1], in [3], in test [4], in test [5], in test [6] and in [7]. Also, the result in test [8], in [9], in test [11], in test [12], in [20] and in test [13] was inactive. Also, the outcome in test [14], in test [15], in test [16], in test [18] and in test [19] was inactive. Besides, the AC50 in test [10] was 6.3 µM (active) and 8.04 µM (active); in test [16], 29.8 µM (active).
